Experimental data taken from PubChem BioAssay AID1159580 (chemical genetic matrix, 2015).
Values joined by “and” are separate entries in the source; they are usually repeats but may differ in a detail not shown here. Identical values can stand only once. Among all 5,500 compounds or so, about 2,000 (36%) were called active. Inconclusive results (about 18%) are left out. No stated cut-off is given here; in the data, active means normalized growth mostly below about 0.91 (no sharp cut-off); inconclusive means no clear call, values can overlap the other calls; inactive means mostly above about 0.92. This is one part of the list.

Assay: chemical genetic growth profiling, strain panel (AID 1159580);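 further: tested at 20 µM; growth read once vehicle control cultures reached saturation at 30 °C; 1 = growth at the plate median or of vehicle wells; lower values mean less growth of the strain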
Conditions: S. cerevisiae deletion strains, growth OD

Measured: normalized growth

CCC[C@@H]1C[C@@H](C(=O)N[C@H]([C@H]2O[C@H](SC)[C@H](O)[C@@H](O)[C@H]2O)[C@H](C)O)N(C)C1
inactive: locus YAL021C, strain ccr4, active compounds read low 0.981 | locus YAL026C, strain drs2, active compounds read low 0.99 | locus YAL030W, strain snc1, active compounds read low 0.984 | locus YBL061C, strain skt5, active compounds read low 0.981 | locus YBR009C, strain hhf1, active compounds read low 1.01 | locus YBR021W, strain FUR4, active compounds read low 1.01 | locus YBR023C, strain chs3, active compounds read low 0.977 | locus YBR171W, strain sec66, active compounds read low 0.962 | locus YBR229C, strain ROT2, active compounds read low 0.991 | locus YBR231C, strain swc5, active compounds read low 0.981 | locus YBR279W, strain paf1, active compounds read low 0.985 | locus YCL011C, strain gbp2, active compounds read low 0.997 | locus YCL016C, strain dcc1, active compounds read low 1.03 | locus YCL029C, strain bik1, active compounds read low 0.996 | locus YCL061C, strain MRC1, active compounds read low 0.969 | locus YCL069W, strain vba3, active compounds read low 0.971 | locus YCR088W, strain abp1, active compounds read low 0.973 | locus YDL005C, strain med2, active compounds read low 0.979 | locus YDL035C, strain GPR1, active compounds read low 1.02 | locus YDL040C, strain nat1, active compounds read low 0.975 | locus YDL074C, strain BRE1, active compounds read low 1.03 | locus YDL101C, strain DUN1, active compounds read low 0.983 | locus YDL134C, strain PPH21, active compounds read low 1 | locus YDL185W, strain tfp1, active compounds read low 0.979 | locus YDL192W, strain arf1, active compounds read low 0.98 | locus YDR001C, strain nth1, active compounds read low 0.958 | locus YDR069C, strain doa4, active compounds read low 0.965 | locus YDR101C, strain arx1, active compounds read low 1.01 | locus YDR137W, strain rgp1, active compounds read low 0.983 | locus YDR150W, strain NUM1, active compounds read low 1 | locus YDR159W, strain sac3, active compounds read low 1.01 | locus YDR162C, strain NBP2, active compounds read low 1.01 | locus YDR195W, strain ref2 0.922 | locus YDR297W, strain sur2, active compounds read low 0.975 | locus YDR318W, strain mcm21, active compounds read low 0.989 | locus YDR334W, strain swr1, active compounds read low 0.929 | locus YDR335W, strain msn5, active compounds read low 0.974 | locus YDR388W, active compounds read low 0.992 | locus YDR392W, strain spt3, active compounds read low 1.04 | locus YDR502C, strain sam2, active compounds read low 0.991 | locus YEL003W, strain gim4, active compounds read low 0.952 | locus YEL037C, strain rad23, active compounds read low 0.983 | locus YEL061C, strain CIN8 (second series), active compounds read low 0.962 | locus YEL061C, strain CIN8, active compounds read low 1.01 | locus YER015W, strain faa2, active compounds read low 1.01 | locus YER016W, strain bim1, active compounds read low 0.987 | locus YER110C, active compounds read low 0.983 | locus YER111C, strain swi4, active compounds read low 0.98 | locus YER155C, strain BEM2 (second series), active compounds read low 0.986 | locus YER155C, strain BEM2, active compounds read low 0.975 | locus YER167W, strain BCK2, active compounds read low 1.02 | locus YFR010W, strain ubp6, active compounds read low 0.974 | locus YGL078C, strain dbp3, active compounds read low 0.981 | locus YGL086W, strain mad1, active compounds read low 1 | locus YGL167C, strain pmr1, active compounds read low 0.959 | locus YGL173C, strain kem1, active compounds read low 0.973 | locus YGL227W, strain vid30, active compounds read low 0.978 | locus YGL240W, strain doc1, active compounds read low 0.958 | locus YGL248W, strain PDE1, active compounds read low 0.986 | locus YGL253W, strain hxk2, active compounds read low 0.992 | locus YGR078C, strain PAC10, active compounds read low 0.993 | locus YGR135W, strain pre9, active compounds read low 0.955 | locus YGR252W, strain gcn5, active compounds read low 0.943 | locus YHR013C, strain ard1, active compounds read low 0.993 | locus YHR027C, strain rpn1, active compounds read low 0.981 | locus YHR030C, strain SLT2, active compounds read low 1.01 | locus YHR079C, strain IRE1 (second series), active compounds read low 0.998 | locus YHR079C, strain IRE1, active compounds read low 1.03 | locus YHR094C, strain hxt1, active compounds read low 0.998 | locus YHR129C, strain ARP1, active compounds read low 0.981 | locus YHR142W, strain chs7, active compounds read low 0.995 | locus YHR200W, strain rpn10, active compounds read low 0.993 | locus YIL066C, strain RNR3, active compounds read low 0.991 | locus YIL073C, strain SPO22, active compounds read low 1 | locus YIL125W, strain kgd1, active compounds read low 0.985 | locus YIR030C, strain dcg1, active compounds read low 0.99 | locus YJL092W, strain hpr5, active compounds read low 0.977 | locus YJL095W, strain BCK1 (second series), active compounds read low 0.978 | locus YJL095W, strain BCK1, active compounds read low 0.98 and 1.02 | locus YJL115W, strain asf1, active compounds read low 0.977 | locus YJL129C, strain trk1, active compounds read low 0.984 | locus YJL134W, strain LCB3, active compounds read low 0.998 | locus YJL154C, strain vps35, active compounds read low 0.969 | locus YJL164C, strain tpk1, active compounds read low 1.01 | locus YJL166W, strain qcr8, active compounds read low 0.934 | locus YJL168C, strain set2, active compounds read low 0.992 | locus YJL187C, strain SWE1 (second series), active compounds read low 0.984 | locus YJR043C, strain POL32, active compounds read low 1.01
